Results from ChEMBL document CHEMBL5606460, “ASAP - DENV-2 NS2B-NS3 protease fluorescence single point” (2024).
Out of some 2,000 compounds screened, about 110 (5.5%) showed an effect of 50% or more. Shown is part of a subset that was picked to be rich in strong results.

Biological target: Genome polyprotein (dengue virus type 2) (UniProt P29990)
[1] = Thailand/16681/1984, Concentration 25.0 uM, Number of replicates 1.0

**Q.** How did the inhibition [1] turn out when `O=Cc1ccc(N2CCC(C(=O)NC3CN(C(c4ccccc4)c4ccccc4)C3)CC2)cc1` was run?
**A.** Its inhibition is 2.62%.

**Q.** With `CC(C)N(C[C@H](O)COc1ccc(CC(N)=O)cc1)C(=O)C1CCN(c2ccc(C=O)cc2)CC1` as the compound, how does the inhibition [1] read?
**A.** Its inhibition is 13.4%.

**Q.** Which results are given for `Cc1ccc(S(N)(=O)=O)c(NCc2ccc(N3CCN(C)CC3)cc2)c1`?
**A.** inhibition (Thailand/16681/1984, Concentration 49.5 uM, Number of replicates 2.0, Standard deviation 0.9591550294519122 %): -0.337%; inhibition (Thailand/16681/1984, Concentration 99.01 uM, Number of replicates 2.0, Standard deviation 0.6629248720953049 %): 1.24%; inhibition (Thailand/16681/1984, Concentration 198.0 uM, Number of replicates 2.0, Standard deviation 0.09920698004573132 %): 1.03%

**Q.** How did the inhibition [1] turn out when `CCc1ccc(CN(CC(C)C)C(=O)C2CCN(c3ccc(C=O)cc3)CC2)cc1` was run?
**A.** Its inhibition is 13.3%.

**Q.** With `O=Cc1ccc(N2CCC(C(=O)Nc3ccccc3Sc3ccccc3)CC2)cc1` as the compound, how does the inhibition [1] read?
**A.** The inhibition was 12.1%.

**Q.** With `CCc1cccc(S(=O)(=O)Nc2ccc(Cl)cc2C(=O)NC)c1` as the compound, how does the inhibition (Thailand/16681/1984, Concentration 49.5 uM, Number of replicates 2.0, Standard deviation 0.31892086155653854 %) read?
**A.** Its inhibition is 0.409%.

**Q.** What about the inhibition (Thailand/16681/1984, Concentration 99.01 uM, Number of replicates 2.0, Standard deviation 0.4824817381530084 %) of the same compound?
**A.** Its inhibition is 0.666%.

**Q.** What about the inhibition (Thailand/16681/1984, Concentration 198.0 uM, Number of replicates 2.0, Standard deviation 0.7239504320191382 %) of the same compound?
**A.** The inhibition was 1.73%.

**Q.** Which results are given for `COC1CN(C(=O)c2cc(Cl)ccc2NS(=O)(=O)c2ccc(Oc3ccccc3Cl)cc2)C1`?
**A.** inhibition (Thailand/16681/1984, Concentration 49.5 uM, Number of replicates 2.0, Standard deviation 0.43340110085934463 %): 13.9%; inhibition (Thailand/16681/1984, Concentration 99.01 uM, Number of replicates 2.0, Standard deviation 0.8668022017186893 %): 27.6%; inhibition (Thailand/16681/1984, Concentration 198.0 uM, Number of replicates 2.0, Standard deviation 1.1631532151634014 %): 43.9%

**Q.** How did the inhibition (Thailand/16681/1984, Concentration 49.5 uM, Number of replicates 2.0, Standard deviation 1.273206391645472 %) turn out when `CNC(=O)c1cc(Cl)ccc1NS(=O)(=O)c1cccc(Oc2ccccc2)c1` was run?
**A.** The inhibition was 8.45%.

**Q.** What about the inhibition (Thailand/16681/1984, Concentration 99.01 uM, Number of replicates 2.0, Standard deviation 0.33776821571418564 %) of the same compound?
**A.** Its inhibition is 23.8%.

**Q.** What about the inhibition (Thailand/16681/1984, Concentration 198.0 uM, Number of replicates 2.0, Standard deviation 0.06600533651594093 %) of the same compound?
**A.** Its inhibition is 89.9%.

**Q.** Which inhibition (Thailand/16681/1984, Concentration 49.5 uM, Number of replicates 2.0, Standard deviation 0.7714528805703116 %) does the source give for `CNC(=O)c1cc(Cl)ccc1NS(=O)(=O)c1ccc(F)c(C(=O)N2CCCC2)c1` here?
**A.** Its inhibition is -4.6%.

**Q.** What about the inhibition (Thailand/16681/1984, Concentration 99.01 uM, Number of replicates 2.0, Standard deviation 1.6986403894371052 %) of the same compound?
**A.** The inhibition was -2.1%.

**Q.** What about the inhibition (Thailand/16681/1984, Concentration 198.0 uM, Number of replicates 2.0, Standard deviation 1.4542094148600992 %) of the same compound?
**A.** Its inhibition is 1.16%.

**Q.** What does the source list for `NC(=O)c1ccccc1NS(=O)(=O)c1ccc(Oc2ccccc2Cl)cc1`?
**A.** inhibition (Thailand/16681/1984, Concentration 49.5 uM, Number of replicates 2.0, Standard deviation 0.6673279112123895 %): 5.67%; inhibition (Thailand/16681/1984, Concentration 99.01 uM, Number of replicates 2.0, Standard deviation 2.0636931261780913 %): 38.8%; inhibition (Thailand/16681/1984, Concentration 198.0 uM, Number of replicates 2.0, Standard deviation 0.3870011295715193 %): 81.3%

**Q.** How did the inhibition (Thailand/16681/1984, Concentration 49.5 uM, Number of replicates 2.0, Standard deviation 0.3065647121254482 %) turn out when `O=C(c1cc(Cl)ccc1NS(=O)(=O)c1ccc(Oc2ccccc2Cl)cc1)N1CCCC1` was run?
**A.** Its inhibition is 37.4%.

**Q.** What about the inhibition (Thailand/16681/1984, Concentration 99.01 uM, Number of replicates 2.0, Standard deviation 0.3046576515240273 %) of the same compound?
**A.** Its inhibition is 55.4%.

**Q.** What about the inhibition (Thailand/16681/1984, Concentration 198.0 uM, Number of replicates 2.0, Standard deviation 0.40716687929743567 %) of the same compound?
**A.** The inhibition was 69%.

**Q.** Which results are given for `CNC(=O)c1cc(Cl)ccc1NS(=O)(=O)c1cccc(S(N)(=O)=O)c1`?
**A.** inhibition (Thailand/16681/1984, Concentration 49.5 uM, Number of replicates 2.0, Standard deviation 0.4003966624337367 %): 1.73%; inhibition (Thailand/16681/1984, Concentration 99.01 uM, Number of replicates 2.0, Standard deviation 1.0615056375609497 %): 3.26%; inhibition (Thailand/16681/1984, Concentration 198.0 uM, Number of replicates 2.0, Standard deviation 0.04640199433655389 %): 5.28%

**Q.** For `O=S(=O)(Nc1ccccc1)c1ccc(Oc2ccccc2Cl)cc1`, which inhibition (Thailand/16681/1984, Concentration 49.5 uM, Number of replicates 2.0, Standard deviation 1.8105423163556815 %) is on record?
**A.** The inhibition was 1.05%.

**Q.** What about the inhibition (Thailand/16681/1984, Concentration 99.01 uM, Number of replicates 2.0, Standard deviation 1.556829309720985 %) of the same compound?
**A.** The inhibition was 2.93%.

**Q.** And the inhibition (Thailand/16681/1984, Concentration 198.0 uM, Number of replicates 2.0, Standard deviation 1.335088080503107 %)?
**A.** Its inhibition is 5.83%.

**Q.** How did the inhibition (Thailand/16681/1984, Concentration 49.5 uM, Number of replicates 2.0, Standard deviation 0.8338499147497574 %) turn out when `CNC(=O)c1ccccc1NS(=O)(=O)c1ccc(Oc2ccccc2Cl)cc1` was run?
**A.** Its inhibition is 0.494%.

**Q.** And the inhibition (Thailand/16681/1984, Concentration 99.01 uM, Number of replicates 2.0, Standard deviation 3.066215993073902 %)?
**A.** Its inhibition is -2.05%.

**Q.** What about the inhibition (Thailand/16681/1984, Concentration 198.0 uM, Number of replicates 2.0, Standard deviation 2.7475277663160753 %) of the same compound?
**A.** Its inhibition is -6.31%.

**Q.** `CNC(=O)[C@H]1CCCN1S(=O)(=O)c1ccc(Oc2ccccc2Cl)cc1` was tested. Which inhibition (Thailand/16681/1984, Concentration 49.5 uM, Number of replicates 2.0, Standard deviation 0.43290983719310167 %) did it give?
**A.** Its inhibition is -4.62%.

**Q.** What about the inhibition (Thailand/16681/1984, Concentration 99.01 uM, Number of replicates 2.0, Standard deviation 1.120416310773355 %) of the same compound?
**A.** Its inhibition is -4.38%.

**Q.** And the inhibition (Thailand/16681/1984, Concentration 198.0 uM, Number of replicates 2.0, Standard deviation 0.24124704358981106 %)?
**A.** The inhibition was -3.59%.

**Q.** Which inhibition (Thailand/16681/1984, Concentration 49.5 uM, Number of replicates 2.0, Standard deviation 1.2236693461292836 %) does the source give for `O=C(c1cc(Cl)ccc1NS(=O)(=O)c1ccc(Oc2ccccc2Cl)cc1)N1CCC[C@H](O)C1` here?
**A.** Its inhibition is 22.2%.

**Q.** And the inhibition (Thailand/16681/1984, Concentration 99.01 uM, Number of replicates 2.0, Standard deviation 0.043163767671764885 %)?
**A.** The inhibition was 86.9%.

**Q.** And the inhibition (Thailand/16681/1984, Concentration 198.0 uM, Number of replicates 2.0, Standard deviation 0.0596286869236367 %)?
**A.** The inhibition was 96.8%.

**Q.** With `Cc1nc(C2CCN(C(=O)c3ccn([C@H]4CCCNC4)n3)CC2)n[nH]1` as the compound, how does the inhibition (Thailand/16681/1984, Concentration 49.5 uM, Number of replicates 2.0, Standard deviation 0.8219326667939915 %) read?
**A.** Its inhibition is -4.42%.

**Q.** And the inhibition (Thailand/16681/1984, Concentration 99.01 uM, Number of replicates 2.0, Standard deviation 0.15240671313806178 %)?
**A.** The inhibition was -3.84%.

**Q.** What about the inhibition (Thailand/16681/1984, Concentration 198.0 uM, Number of replicates 2.0, Standard deviation 2.223365450237249 %) of the same compound?
**A.** Its inhibition is -4.59%.

**Q.** Which inhibition [1] does the source give for `O=Cc1ccc(N2CCC(C(=O)NCCc3cccc(Br)c3)CC2)cc1` here?
**A.** The inhibition was 11.8%.

**Q.** Which inhibition [1] does the source give for `O=Cc1ccc(N2CCC(C(=O)N3CC4C[C@H]5CC3C[C@H](C4)C5)CC2)cc1` here?
**A.** Its inhibition is 14.5%.

**Q.** For `O=Cc1ccc(N2CCC(C(=O)Nc3ccccc3OCC(F)(F)F)CC2)cc1`, which inhibition [1] is on record?
**A.** Its inhibition is 13.4%.

**Q.** How did the inhibition (Thailand/16681/1984, Concentration 49.5 uM, Number of replicates 2.0, Standard deviation 1.3250088302691205 %) turn out when `Cn1cc(CNC(=O)c2ccccc2[C@@H]2CCCCN2)cn1` was run?
**A.** Its inhibition is -2.36%.

**Q.** And the inhibition (Thailand/16681/1984, Concentration 99.01 uM, Number of replicates 2.0, Standard deviation 0.6184423716804828 %)?
**A.** The inhibition was -1.37%.

**Q.** What about the inhibition (Thailand/16681/1984, Concentration 198.0 uM, Number of replicates 2.0, Standard deviation 0.12536703369097324 %) of the same compound?
**A.** The inhibition was -0.243%.
